Several values for one entry are separate records, joined by “and”; a condition that tells them apart may be missing. Equal values may be shown once. The panel holds about 83,000 compounds, 20% with a hit somewhere; the sample as a whole holds those more often.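 Negative percent growth values reflect cell death: -40 means 40% of the cells present at the start died, and -100 means all died.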 Activity calls are given as the source filed them. How the source made its calls: active means growth percent below 10; inactive means the rest.
Legend:
Assay in all cases: NCI-60 one-dose screen, 48 h (100 = growth as untreated, 0 = no growth, -100 = all killed)
HCT-15 colon = settings: 10 µM
HT29 colon = settings: 10 µM
SNB-75 CNS = settings: 10 µM
SNB-19 CNS = settings: 10 µM
U251 CNS = settings: 10 µM
PC-3 prostate = settings: 10 µM
SK-MEL-5 melanoma = settings: 10 µM
UACC-62 melanoma = system: UACC-62 melanoma
LOX IMVI melanoma = settings: 10 µM
SK-MEL-28 melanoma = settings: 10 µM
SK-MEL-2 melanoma = settings: 10 µM
EKVX NSCLC = settings: 10 µM
SN12C renal = settings: 10 µM
UO-31 renal = settings: 10 µM
TK-10 renal = system: TK-10 renal
ACHN renal = settings: 10 µM
CAKI-1 renal = settings: 10 µM
A498 renal = settings: 10 µM
HL-60(TB) leukemia = settings: 10 µM
CCRF-CEM leukemia = settings: 10 µM

Measured: growth

ClCc1ccc2ccccc2n1
inactive: HCT-15 colon 103% | HT29 colon 94.1% | SNB-75 CNS 81.8% | SNB-19 CNS 103% | U251 CNS 103% | PC-3 prostate 92.1% | SK-MEL-5 melanoma 91% | UACC-62 melanoma; 10 µM unless noted 74.9% | LOX IMVI melanoma 80.5% | SK-MEL-28 melanoma 110% | SK-MEL-2 melanoma 99.4% | EKVX NSCLC 93.2% | SN12C renal 86% | UO-31 renal 89.8% | TK-10 renal; 10 µM unless noted 113% | ACHN renal 96.8% | CAKI-1 renal 58.5% | A498 renal 98.1% | HL-60(TB) leukemia 66.3% | CCRF-CEM leukemia 103%

O=C1C(=O)c2ccccc2-c2ccccc21
active: HCT-15 colon -69.5% | HT29 colon -16.1% | SNB-75 CNS -100% | SNB-19 CNS -78.6% | U251 CNS -87.8% | PC-3 prostate -47% | SK-MEL-5 melanoma -95.7% | UACC-62 melanoma; 10 µM unless noted -67.4% | LOX IMVI melanoma -58.5% | SK-MEL-28 melanoma -91.2% | SK-MEL-2 melanoma -50.3% | EKVX NSCLC -96.9% | SN12C renal -61.5% | UO-31 renal -86.4% | TK-10 renal; 10 µM unless noted -97.9% | ACHN renal -94.3% | CAKI-1 renal -100% | CCRF-CEM leukemia -10.9%

C=NCC#N
inactive: HCT-15 colon 94.2% and 107% | HT29 colon 83.6% and 103% | SNB-75 CNS 91.4% and 88.2% | SNB-19 CNS 102% and 108% | U251 CNS 102% and 107% | PC-3 prostate 96.3% and 122% | SK-MEL-5 melanoma 106% and 102% | UACC-62 melanoma; 10 µM unless noted 107% and 104% | LOX IMVI melanoma 102% and 111% | SK-MEL-28 melanoma 123% and 108% | SK-MEL-2 melanoma 96.9% and 82.2% | EKVX NSCLC 115% | SN12C renal 99.9% and 99.6% | UO-31 renal 87.1% and 91.8% | TK-10 renal; 10 µM unless noted 100% and 90% | ACHN renal 96.7% and 105% | CAKI-1 renal 98.1% and 115% | CCRF-CEM leukemia 118%

CC(=O)[O][Hg][c]1c(C)c(C)cc(C)c1C
active: HCT-15 colon -39.6% | HT29 colon -62.1% | SNB-75 CNS -81.2% | U251 CNS -97.3% | PC-3 prostate -77.3% | SK-MEL-5 melanoma -57.5% | UACC-62 melanoma; 10 µM unless noted -26.1% | LOX IMVI melanoma -95.3% | SK-MEL-28 melanoma -37.9% | SK-MEL-2 melanoma -48.3% | EKVX NSCLC -62.9% | SN12C renal -13.8% | UO-31 renal -86.2% | TK-10 renal; 10 µM unless noted -82.6% | CAKI-1 renal -83.9% | HL-60(TB) leukemia -13.1% | CCRF-CEM leukemia 3.85%
inactive: SNB-19 CNS 39.8% | ACHN renal 34.1%

[Cl][Hg][c]1ccc2ccccc2c1
active: HCT-15 colon -72.3% | HT29 colon -71.3% | SNB-75 CNS -85.3% | SNB-19 CNS -62.9% | PC-3 prostate -35.1% | SK-MEL-5 melanoma -100% | UACC-62 melanoma; 10 µM unless noted -43% | LOX IMVI melanoma -100% | SK-MEL-28 melanoma -89% | SK-MEL-2 melanoma -90.7% | EKVX NSCLC -48.6% | SN12C renal -67.1% | UO-31 renal -89.3% | TK-10 renal; 10 µM unless noted -95.3% | ACHN renal -85.5% | CAKI-1 renal -94% | A498 renal -9.18% | HL-60(TB) leukemia -20.3% | CCRF-CEM leukemia 0.0061%
inactive: U251 CNS 93.1%

NC(Cc1ccccc1)c1ccccc1 (stereo not drawn)
inactive: HCT-15 colon 110% and 97.8% | HT29 colon 106% and 95.1% | SNB-75 CNS 93.9% and 84.8% | SNB-19 CNS 105% and 99.7% | U251 CNS 103% and 102% | PC-3 prostate 84.8% and 90% | SK-MEL-5 melanoma 94.1% and 100% | UACC-62 melanoma; 10 µM unless noted 99.8% and 91.6% | LOX IMVI melanoma 92.2% and 97.5% | SK-MEL-28 melanoma 101% and 110% | SK-MEL-2 melanoma 99.8% and 101% | EKVX NSCLC 103% and 112% | SN12C renal 102% and 101% | UO-31 renal 93.6% and 69.8% | TK-10 renal; 10 µM unless noted 101% and 103% | ACHN renal 105% and 101% | CAKI-1 renal 96.5% and 102% | CCRF-CEM leukemia 110% and 90%

CCOP(=O)(OCC)C(O)c1ccccc1Cl (stereo not drawn)
inactive: HCT-15 colon 88.8% | HT29 colon 105% | SNB-75 CNS 98.5% | SNB-19 CNS 105% | U251 CNS 99.5% | PC-3 prostate 98.3% | SK-MEL-5 melanoma 103% | UACC-62 melanoma; 10 µM unless noted 108% | LOX IMVI melanoma 97.9% | SK-MEL-28 melanoma 114% | SK-MEL-2 melanoma 93% | SN12C renal 106% | UO-31 renal 90.5% | ACHN renal 96.8% | CAKI-1 renal 101% | HL-60(TB) leukemia 106% | CCRF-CEM leukemia 93.9%

O=[N+]([O-])c1cc[n+]([O-])c2ccccc12
active: HCT-15 colon -23.1% | HT29 colon -31.4% | SNB-75 CNS -82.2% | SNB-19 CNS -17.6% | U251 CNS -26.3% | PC-3 prostate -10.8% | SK-MEL-5 melanoma -92.5% | UACC-62 melanoma; 10 µM unless noted -85.2% | LOX IMVI melanoma -73.7% | SK-MEL-28 melanoma -86.9% | SK-MEL-2 melanoma -56.2% | EKVX NSCLC -3.54% | SN12C renal -27.5% | UO-31 renal -29.5% | TK-10 renal; 10 µM unless noted -22.6% | ACHN renal -42.4% | CAKI-1 renal -28% | HL-60(TB) leukemia -26.9% | CCRF-CEM leukemia -11.1%

C#CC1(O)CCC(C(C)(C)C)CC1 (stereo not drawn)
inactive: HCT-15 colon 91.6% | HT29 colon 104% | SNB-75 CNS 113% | SNB-19 CNS 103% | U251 CNS 106% | PC-3 prostate 97.1% | SK-MEL-5 melanoma 105% | UACC-62 melanoma; 10 µM unless noted 104% | LOX IMVI melanoma 110% | SK-MEL-28 melanoma 120% | SK-MEL-2 melanoma 112% | EKVX NSCLC 118% | SN12C renal 104% | UO-31 renal 108% | TK-10 renal; 10 µM unless noted 106% | ACHN renal 104% | CAKI-1 renal 110% | A498 renal 99.5% | HL-60(TB) leukemia 140% | CCRF-CEM leukemia 96.6%

C/C(=C\c1ccc(Cl)c(Cl)c1)[N+](=O)[O-]
-23.9% (active) and 87.8% (inactive): U251 CNS
-75.1% (active) and 90.1% (inactive): LOX IMVI melanoma
-26.5% (active) and 83.5% (inactive): HL-60(TB) leukemia
8.59% (active) and 85.4% (inactive): CCRF-CEM leukemia
4.82% (active) and 91.4% (inactive): TK-10 renal; 10 µM unless noted
-35% (active) and 85.2% (inactive): PC-3 prostate
-52.3% (active) and 102% (inactive): HT29 colon
-43.4% (active) and 101% (inactive): SN12C renal
-70.7% (active) and 105% (inactive): ACHN renal
inactive: SNB-75 CNS 90.3% | SNB-19 CNS 87.4% and 103% | SK-MEL-5 melanoma 84.5% and 101% | UACC-62 melanoma; 10 µM unless noted 13.5% and 92.4% | SK-MEL-2 melanoma 18.1% and 95.5% | EKVX NSCLC 94.6% | CAKI-1 renal 121%
-84.4% (active) and 97.6% (inactive): UO-31 renal
-24.5% (active) and 103% (inactive): SK-MEL-28 melanoma
-66.8% (active) and 101% (inactive): HCT-15 colon

COc1cc2c(c(OC)c1OC)-c1ccc(O)c(=O)cc1[C@@H](NC(C)=O)CC2
active: UACC-62 melanoma; 100 µM -41.5%
inactive: HCT-15 colon 38.3% | HT29 colon 29.9% | SNB-75 CNS 67.5% | SNB-19 CNS 38% | U251 CNS 24.6% | PC-3 prostate 25.2% | SK-MEL-5 melanoma 55.8% | UACC-62 melanoma; 10 µM 55.2% | LOX IMVI melanoma 44.1% | SK-MEL-28 melanoma 68.3% | SK-MEL-2 melanoma 47.9% | SN12C renal 60% | UO-31 renal 53.3% | TK-10 renal; 10 µM 64.4% | TK-10 renal; 100 µM 12.6% | ACHN renal 61.2% | CAKI-1 renal 26.6% | A498 renal 63.7% | CCRF-CEM leukemia 16.2%

C[C@@H]1C[C@@H]([C@H](O)CC2CC(=O)NC(=O)C2)C(=O)[C@@H](C)C1
inactive: SNB-19 CNS 10.5% | EKVX NSCLC 12.4% | CAKI-1 renal 15.9% | A498 renal 17.7%
active: HCT-15 colon 8.36% | HT29 colon 3.76% | SNB-75 CNS 8.07% | U251 CNS 3.25% | PC-3 prostate 8.32% | SK-MEL-5 melanoma 0.54% | UACC-62 melanoma; 10 µM unless noted 5.43% | LOX IMVI melanoma -10.7% | SK-MEL-28 melanoma -13.1% | SK-MEL-2 melanoma -6.5% | SN12C renal -0.0682% | UO-31 renal 0.7% | TK-10 renal; 10 µM unless noted 8.46% | ACHN renal 3.19% | HL-60(TB) leukemia -3.87%

COc1cc2c(cc1OC)C13CCN4CC5=CCOC6CC(=O)N2C1C6C5CC43 (stereo not drawn)
inactive: HCT-15 colon 103% and 109% | HT29 colon 122% and 111% | SNB-75 CNS 97.8% and 111% | SNB-19 CNS 105% and 111% | U251 CNS 98% and 98.4% | PC-3 prostate 94.8% and 40% | SK-MEL-5 melanoma 92.9% and 91.1% | UACC-62 melanoma; 10 µM unless noted 104% and 88.1% | LOX IMVI melanoma 101% and 97.4% | SK-MEL-28 melanoma 114% and 105% | SK-MEL-2 melanoma 116% and 77.5% | EKVX NSCLC 105% and 114% | SN12C renal 97.3% and 91.3% | UO-31 renal 87.9% and 92.8% | TK-10 renal; 10 µM unless noted 112% and 138% | ACHN renal 99.6% and 107% | CAKI-1 renal 103% and 104% | CCRF-CEM leukemia 100% and 76.3%

O=c1[nH]c2ccccc2n1C1CCN(CCCC(c2ccc(F)cc2)c2ccc(F)cc2)CC1
-0.815% (active) and 31.2% (inactive): CCRF-CEM leukemia
15.6% (inactive) and -22.7% (active): LOX IMVI melanoma
37.7% (inactive) and -3.08% (active): HCT-15 colon
27.2% (inactive) and -9.09% (active): A498 renal
82.2% (inactive) and -53.2% (active): SK-MEL-28 melanoma
inactive: SNB-75 CNS 77.1% and 106% | SNB-19 CNS 77.9% and 68.2% | UACC-62 melanoma; 10 µM unless noted 38.4% and 30.3% | SK-MEL-2 melanoma 95.8% and 63.6% | EKVX NSCLC 42.1% and 51.4% | SN12C renal 40.7% and 58% | UO-31 renal 33.1% and 12.5% | TK-10 renal; 10 µM unless noted 62.1% and 63.3% | ACHN renal 44.4% | CAKI-1 renal 35.5% and 54%
-1.25% (active) and 17.5% (inactive): U251 CNS
active: HT29 colon 9.69% and -2.65%
23.6% (inactive) and -86.5% (active): SK-MEL-5 melanoma

— PubChem BioAssay (NCI)
